hgDAF-12 ag = activates the H. glycines DAF-12 receptor ligand-binding domain; actives 1.8% (n = 370,000); activation, % at 6.8 µM; HEK293 GAL4-hgDAF12 UAS-luciferase reporter, agonist luminescence; normalized to butyrate control;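 active = activation above a cutoff set at the mean of all screened compounds plus 3 SD, cut at about 10% in these data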
hcDAF12 agonist = activates DAF-12 receptor from parasite H. contortus. HEK293 hcDAF-12 lit1-tk-luc reporter, luminescence; 0% DMSO, 100% Δ7-dafachronic acid. activation, % at 6.8 µM. actives 1.4% (n = 370,000);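 active = activation above the mean of all tested compounds plus 3 SD, cut at about 5.5% in these data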
DAX1 inh-1 = DAX1 (NR0B1) inhibition, primary screen | AID 652010 | HEK293T StAR-luciferase reporter, SF-1/DAX-1 repression relief | inhibition, % at 6.8 µM | actives 1.1% (n = 370,000);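 active = inhibition above the mean over all tested compounds plus 3 SD, cut at about 3.6% in these data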;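 also: higher inhibition means more luminescence from relief of DAX-1 repression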
ssDAF-12 act = S. stercoralis DAF-12 activation, primary screen; actives 1% (n = 370,000); AID 652126; HEK293 ssDAF-12/GRIP1 lit1-tk-luc reporter, luminescence; % of 3 µM dafachronic acid response; activation, % at 6.8 µM;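 active = activation above the mean over all tested compounds plus 3 SD, cut at about 0.9% in these data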
DAX1 inh-2 = inhibitors of human orphan nuclear receptor DAX1 (NR0B1). P51843. HEK293 Gal4-DAX1 luciferase reporter, luminescence. inhibition, % at 6.75 µM. actives 0.99% (n = 340,000). AID 504766;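 active = inhibition above the mean over all tested compounds plus 3 SD, cut at about 4.2% in these data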;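 also: inhibition shows as a rise in luminescence from relieved DAX1 repression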
Target sequence (P51843 207-470 limits assumed): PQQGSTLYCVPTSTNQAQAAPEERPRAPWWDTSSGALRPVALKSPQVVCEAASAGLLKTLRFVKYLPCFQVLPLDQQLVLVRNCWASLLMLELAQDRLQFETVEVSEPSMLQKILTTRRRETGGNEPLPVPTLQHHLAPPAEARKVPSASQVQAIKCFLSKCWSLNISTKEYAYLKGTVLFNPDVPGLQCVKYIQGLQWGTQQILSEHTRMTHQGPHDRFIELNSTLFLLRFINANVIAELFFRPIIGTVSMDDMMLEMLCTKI
Numbers stand for hits; - = inactive; . = no result given. In the library only some 4.1% were active in any assay of this set; here they are far more common.

SMILES	hgDAF-12 ag	hcDAF12 agonist	DAX1 inh-1	ssDAF-12 act	DAX1 inh-2
O=C(NCC(=O)N1CCCCCC1)c1ccc(Cl)cc1	-	-	-	-	-
COC(=O)[C@]12CCCCC=C1N(Cc1ccc(OC)cc1)C(=O)[C@@H]2CC(=O)NCC1CCCCC1	-	-	-	-	.
CN(CCCNC(=O)c1cn(C)c2ccc(S(=O)(=O)N(C)C)cc2c1=O)c1ccccc1	-	-	-	-	5.3
CCc1nc(CN(C)C(=O)C2CCC(=O)N(Cc3cccc(F)c3)C2)no1 (centres undefined)	-	-	-	-	-
CC(C)c1nnc(NC(=O)C2CCCO2)s1 (centres undefined)	-	-	-	-	-
Cc1ccc(NC(=O)c2ccc(Cl)c(S(=O)(=O)NCc3ccco3)c2)c(O)c1	-	-	3.9	-	-
CCCOc1ccc(-c2cn3ccccc3n2)cc1[N+](=O)[O-]	12	-	-	-	-
COc1ccc(-n2nnnc2SCC(=O)Nc2ccccc2N2CCOCC2)cc1OC	-	-	-	-	4.3
COc1cccc(CC(=O)Nc2ccc3c(c2)c(=O)n(C)n3-c2ccc(C(C)(C)C)cc2)c1	-	-	-	4.1	.
O=C(Nc1nc(-c2cccs2)cs1)c1ccco1	10.8	-	4.1	-	-
CC1=C(C(=O)OCC2CCCO2)C(c2coc3ccc(C)cc3c2=O)C2=C(CCCC2=O)N1 (centres undefined)	-	-	-	1.7	-
Cc1onc(-c2ccccc2Cl)c1C(=O)NCC1CCCO1 (centres undefined)	-	-	-	-	-
O=C(NCc1csc(-c2cccs2)n1)c1cccc(Cl)c1	-	-	-	-	4.4
C=CCOC(=O)/C(=C/c1cccc2ccccc12)NC(=O)c1ccccc1	-	-	-	-	4.3
O=C(NC1CCCCC1)C1CCCN(S(=O)(=O)c2cnc[nH]2)C1 (centres undefined)	-	-	-	-	5.0
COc1cccc(C(=O)NNC(=O)C(=O)Nc2cccc3ccccc23)c1	-	-	-	-	-
CC(C)NC(=S)Nc1ccc2[nH]c(=O)[nH]c2c1	-	-	-	-	4.5
Cc1ccc(S(=O)(=O)NN=C2CCc3ccccc32)cc1	-	-	-	1.6	-
Cc1ccc(Cc2cnc(N3C(=N)SC(c4ccccc4)C3=O)s2)cc1 (centres undefined)	-	-	-	-	-
C[C@H](NC(=O)c1ccco1)C(=O)Nc1nnc(SCc2ccccc2)s1	-	-	3.7	-	-
Cc1ccc2nc(-c3ccc(NC(=S)NC(=O)CC(C)C)cc3)sc2c1	-	-	-	-	-
CCOP(=O)(OCC)C(NC(=O)Nc1ccc(C)cc1)C(N)=O (centres undefined)	-	-	-	-	.
Cc1cc(NC(=S)NC(=O)/C=C/c2ccc(S(=O)(=O)N3CCOCC3)cc2)ccc1Br	-	-	-	3.9	-
CN1C(=O)c2cc(NC(=O)C3CCCCC3)ccc2OC[C@H]2O[C@@H](CC(=O)NC3CCCC3)CC[C@H]21	-	-	-	-	.
CC(C)NC(=O)NC(=O)COC(=O)CCCSc1nc2ccccc2s1	-	-	-	-	7.4
SMILES	hgDAF-12 ag	hcDAF12 agonist	DAX1 inh-1	ssDAF-12 act	DAX1 inh-2
C=C(C)CSc1nc2nc(C)c(Br)cc2[nH]1	-	-	-	-	6.0
O=C(c1ccc(Cl)cc1)c1cnc(Nc2ccccc2Cl)s1	13	-	-	-	-
C/C(=N\NC(=O)c1ccn(C)n1)c1ccc(NC(=O)C2CCC2)cc1	-	-	-	-	-
COc1ccc(C)cc1Nc1nc(-c2c[nH]c3ccccc23)cs1	-	5.8	-	-	-
Cc1ccccc1C1CCC2(CCC(=O)N2CC[C@@H](O)c2ccccc2)CC1 (some centres undefined)	-	-	.	-	.
N#Cc1ccc(/C=C\c2nccc3c2[nH]c2ccccc23)cc1	-	-	-	-	-
CC(NC(=O)Cn1cc(Br)c([N+](=O)[O-])n1)c1ccccc1 (centres undefined)	-	-	-	-	4.3
Cc1[nH]n(-c2ccccc2)c(=O)c1C=NC1CCCCCC1	-	-	-	-	5.5
O=C(Cc1ccccc1)NCc1ccccn1	-	-	-	-	-
COc1ccc(C(=O)c2nc3c(n2O)CCCCC3)cc1	-	-	-	-	-
COc1cnc(-c2ccccn2)[nH]c1=O	-	-	-	-	-
O=C(CSc1nc2ccc(Cl)cc2[nH]1)c1cccs1	-	-	-	1.0	-
c1ccc(-c2cnc(-c3ccccn3)nn2)cc1	11	-	-	-	-
COc1cc(OC)cc(C(=O)N=c2sc3ccccc3n2C)c1	11	-	-	-	-
CC(C)c1[nH]nc2c1C(c1cccc(C(F)(F)F)c1)N(Cc1ccccc1)C2=O (centres undefined)	-	-	-	-	.
O=C1/C(=C\c2cccnc2)CCc2ccccc21	12	-	-	-	-
COCCCNC(=O)c1ccc(NS(C)(=O)=O)cc1	-	-	-	-	-
Cc1nc(-c2ccc(NC(=O)CC(C)C)cc2)cs1	13	-	-	-	-
CC1CC(Nc2ccccc2N)=CC(=O)O1 (centres undefined)	-	5.8	-	-	-
CC(C)=CC(=O)Nc1c(C)cc(C)cc1Cl	-	-	-	-	4.6
Cc1cc(C)n(-c2nnc3c4ccccc4n(C)c3n2)n1	10.5	-	-	-	-
O=C(NNC(=O)c1ccccn1)c1ccc(OC(F)F)cc1	-	-	-	-	-
CSc1nc(=O)[nH]nc1Sc1ccccc1	-	-	-	-	-
COC(=O)c1cc2c(c3c4cc(C)ccc4n(S(=O)(=O)c4ccc(C)cc4)c13)C(=O)N(Cc1ccc(N(C)C)cc1)C2	-	-	-	-	.
CCCCNC(=O)C1(C)CCCCCN1Cc1cc2ccccc2o1 (centres undefined)	-	-	-	-	.
SMILES	hgDAF-12 ag	hcDAF12 agonist	DAX1 inh-1	ssDAF-12 act	DAX1 inh-2
CCOC(=O)[C@]12CCCCC/C=C\1N(CCc1ccc(Cl)cc1)C(=O)[C@H]2CC(=O)NCc1ccc(OC)c(OC)c1	-	-	-	-	.
Cn1c(=O)c2c(ncn2Cc2ccc(O)c([N+](=O)[O-])c2)n(C)c1=O	-	-	-	-	.
COc1ccc(S(=O)(=O)NCC2CCCN(Cc3cccnc3)C2)cc1 (centres undefined)	-	-	-	-	4.3
CN(C(=O)COC(=O)CSc1ccc([N+](=O)[O-])cc1)C1CCS(=O)(=O)C1 (centres undefined)	-	-	-	1.5	-
O=C(c1ccc(Oc2ccccc2)cc1)c1nc2c(n1O)CCCC2	-	-	-	1.2	-
CC1=C(C(=O)OCC2CCCO2)C(c2coc3ccc(Cl)cc3c2=O)C2=C(CCCC2=O)N1 (centres undefined)	-	-	-	-	8.9
CCN(CC)C(=O)C1=C(C)N(CCC2=CCCCC2)C(=O)C(CC(=O)NCc2ccco2)C1 (centres undefined)	-	-	-	-	-
CC(=NN(Cc1ccccc1)c1ccccc1)c1ccccc1	-	-	-	-	4.5
CCOc1ccccc1N(CC(=O)Nc1ccc(OC)cc1OC)S(=O)(=O)c1ccccc1	-	-	-	-	-
